# Laboratory results published in PubChem BioAssay (NCATS).
# Records with an inconclusive call do not appear. Calls of active or inactive are those of the source. Calls come from the whole dose curve; as a rule, active = well fitted activation curve with a large enough effect; inconclusive = small, poorly fitted or top-dose-only effect; inactive = flat fitted curve, though single readings scatter.
# Assay: Primary redox qHTS assay for identification of artifact compounds. (AID 1845223);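 note: 0% = DMSO and 100% = reference compound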
# Settings: Amplex Red/HRP redox cycling with DTT, fluorescence; series mostly up to 53.8 µM; redox activity (% of DA3003): at the top concentration
# Procedure, shortened: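 Redox-cycling detection via DTT (250 uM final) oxidation coupled to Amplex Red (25 uM)/HRP (250 mU/mL) in HBSS. 15 min preincubation plus 30 min after DTT, room temperature. Ex/Em 525/598 nm; 4-parameter Hill fit against DMSO and 10 uM DA3003.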
row,Structure (SMILES),redox activity (% of DA3003)
1,Cc1sc2c(c1C)C(c1ccc(Cl)cc1)=N[C@H](CC(=O)NCCCCNC(=O)COc1cccc3c1C(=O)N([C@H]1CCC(=O)NC1=O)C3=O)c1nnc(C)n1-2,5.43% (inactive)
2,CC1CCC(=O)CC(SCC(O)C(=O)O)CCC(=O)O1 (stereo not given),-11.7% (inactive)
3,COc1ccc(C[C@H]2COC(=O)[C@@H]2Cc2ccc(O[C@@H]3O[C@H](CO)[C@@H](O)[C@H](O)[C@H]3O)c(OC)c2)cc1OC,-3.6% [at 25.6 µM] (inactive)
4,CCC(C)CNCC(=O)N1CCC2SC=CC2C1COc1cccc(C)c1 (stereo not given),0.658% (inactive)
5,C=C1CC2OC(=O)C(COC)C2C(OC(=O)/C(C)=C\C)CC2(C)OC1=CC2=O (stereo not given),18.4% (inactive)
6,CCC(C)(OC(C)=O)C(=O)O[C@H]1[C@H](OC(C)=O)[C@]2(CO)[C@H](O)[C@H](O)[C@]3(C)C(=CCC4[C@@]5(C)CC[C@H](O[C@@H]6O[C@H](C(=O)O)[C@@H](O)[C@H](O[C@@H]7OC[C@H](O)[C@H](O[C@@H]8OC[C@H](O)[C@H](O)[C@H]8O)[C@H]7O)[C@H]6O[C@@H]6O[C@H](CO)[C@@H](O)[C@H](O)[C@H]6O)C(C)(C)C5CC[C@]43C)[C@@H]2CC1(C)C (stereo not given in full),22% [at 11.5 µM] (inactive)
7,NC(=O)c1nc(Nc2ccccc2)sc1NC(=O)C1CCCCC1,-4.65% (inactive)
8,CC1=CC2/C=C(\C)CCC(O)C/C=C/C(=O)OC23C(=O)NC(CC(C)C)C3C1C (stereo not given),-5.59% [at 25.6 µM] (inactive)
9,CC(=O)N1CCN(CCOc2ccc(C3CCN(C4=Nn5c(nnc5C(F)(F)F)CC4)CC3)cc2)CC1,7.91% (inactive)
10,Cc1ccc(C(C)C)c(O[C@@H]2O[C@H](CO)[C@@H](O)[C@H](O)[C@H]2O)c1,-18.4% (inactive)
11,Cc1ccc(F)cc1S(=O)(=O)N[C@@H]1CCN(Cc2ccc(OC(C)C)cc2)C1,1.36% (inactive)
12,O=c1[nH]c2ccccc2n1CCN1CCN(c2cccc(C(F)(F)F)c2)CC1,6.2% (inactive)
13,CC(C)n1nc(C#Cc2ccccc2)c2c(N)ncnc21,18.5% (inactive)
14,CC(CCC1(O)OC2CC3C4CC=C5CC(O[C@@H]6O[C@H](CO)[C@@H](O[C@@H]7O[C@@H](C)[C@H](O)[C@@H](O)[C@H]7O)[C@H](O)[C@H]6O[C@@H]6O[C@@H](C)[C@H](O)[C@@H](O)[C@H]6O)CCC5(C)C4CCC3(C)C2C1C)CO[C@@H]1O[C@H](CO)[C@@H](O)[C@H](O)[C@H]1O (stereo not given in full),12.7% [at 11.5 µM] (inactive)
15,O=C(Nc1cccnn1)N1CCN(c2nccc(-c3ccc(F)c(F)c3)n2)CC1,-0.0099% [at 114 µM] (inactive)
16,C[C@H](Nc1cc2c(-c3ccc4c(c3)OCO4)noc2cn1)c1ccccc1,-7.37% (inactive)
17,C=C1CCCC2(C)CCC(C(C)(C)OC3OC(C)C(O)C(O)C3OC(=O)/C(C)=C\C)CC12 (stereo not given),-7.23% [at 25.6 µM] (inactive)
18,CC(C)c1cc(-c2ccc(F)c3ccccc23)nc(N)n1,-1.98% (inactive)
19,C=C1C(=O)OC2C1CCC1(C)C(O)CCC(=C)C21 (stereo not given),19.3% (inactive)
20,C/C=C(/C)C(=O)OC1C=C2C3C(C)C(C)C(OC(=O)C(C)C(C)O)CC3(C)CCC2(C)C2(C)CC(OC(C)=O)C3C(C)(C)C(O)C(=O)CC3(C)C12 (stereo not given),1.51% [at 25.6 µM] (inactive)
21,C=C1C(=O)O[C@@H]2C(OC(=O)/C(C)=C\C)/C(C)=C\C(=O)/C=C(\C)C[C@H](O)[C@@H]12 (stereo not given in full),1.04% (inactive)
22,OC(CC1c2ccccc2-c2cncn21)C1CCCCC1 (stereo not given),-1.59% (inactive)
23,CCC(C)C(=O)O[C@H]1[C@H](O)[C@@]2(COC(C)=O)C(CC1(C)C)C1=CCC3[C@@]4(C)CC[C@H](O[C@@H]5O[C@H](C(=O)O)[C@@H](O)[C@H](O)[C@H]5O)[C@@](C)(CO)C4CC[C@@]3(C)[C@]1(C)C[C@@H]2O (stereo not given in full),14.3% [at 11.5 µM] (inactive)
24,Nc1ncnc2c1c(-c1ccc(Cl)cc1)nn2-c1cccc(-c2cnnn2Cc2cccc(-c3ccccc3)c2)c1,-0.451% (inactive)
25,CCC[C@H](N[C@H]1CCc2cc(F)cc(F)c2C1)C(=O)Nc1cn(C(C)(C)CNCC(C)(C)C)cn1,6.61% (inactive)
26,CC(C)(C)C1CCN(C(=O)n2ncc(C(O)(c3ccccc3)c3ccccc3)n2)CC1,-1.45% (inactive)
27,C/C=C/C=C/C=C/C(=O)O[C@@H]1C=C2COC(=O)[C@]2(O)[C@@]2(C)CCCC(C)(C)[C@H]12,19.7% [at 25.6 µM] (inactive)
28,C=CCc1ccc(OC(C)Cc2ccc(OC)c(OC)c2)c(OC)c1 (stereo not given),11.9% (inactive)
29,C=C(COC(=O)C(O)C(O)CN)C12OC1C1(C)C(=CC2=O)C(O)C(O)CC1C (stereo not given),18.2% (inactive)
30,COC1CC(O[C@H]2CC[C@]3(C)C4CC[C@@]5(C)C(=O)[C@]4(CC[C@@H]3C2)CC[C@@H]5C2=CC(=O)OC2)OC(C)C1OC1OC(COC2OC(CO)C(O)C(O)C2O)C(O)C(O)C1O (stereo not given in full),13.6% [at 11.5 µM] (inactive)
